{
  "source": "the antibiotic and cytotoxicity screens of Wong et al. (2023)",
  "note": "The whole screen tested about 39,000 compounds, of which about 1,500 (3.8%) were called active. For the sample, actives were picked, then their nearest neighbours and some compounds at random.",
  "data": [
    {"test_system": "HSkMC (human skeletal muscle cells)", "test": "cytotoxicity call (relative viability < 0.9)", "conditions": "10 µM", "values": [
      {"smiles": "C[C@@H]1CN([C@H](C)CO)C(=O)c2cc(NC(=O)Nc3ccccc3)ccc2O[C@@H]1CN(C)Cc1ccc(-c2ccccc2)cc1", "cytotoxicity call": "inactive"},
      {"smiles": "C[C@@H]1CCCCO[C@@H](CN(C)S(=O)(=O)c2cccs2)[C@H](C)CN([C@H](C)CO)C(=O)c2cc(NC(=O)Nc3cccc4ccccc34)ccc2O1", "cytotoxicity call": "inactive"},
      {"smiles": "CCC(=O)N1C[C@]2(CN(C2)S(=O)(=O)C)c2c(n(c3cc(ccc23)OC)C)[C@@H]1CO", "cytotoxicity call": "inactive"},
      {"smiles": "Cc1cc(C)c(N(Cc2ccccc2)S(=O)(=O)c2ccc(OCCNC(=O)c3cc4ccccc4o3)cc2)c(C(=O)NO)c1", "cytotoxicity call": "active"},
      {"smiles": "COc1cccc(C(=O)Nc2ccc3c(c2)C(=O)N(C)[C@H]2CC[C@H](CC(=O)Nc4ccc5c(c4)CCCC5)O[C@@H]2CO3)c1", "cytotoxicity call": "inactive"},
      {"smiles": "CC(=O)OC1CCC2(C)C(CCC3C2CC(=O)C2(C)C3CC3OC4(CCC(C)CO4)C(C)C32)C1", "note": "(stereo not given)", "cytotoxicity call": "inactive"},
      {"smiles": "COc1ccc2c3c([nH]c2c1)[C@H](CO)N(CC1CCCC1)C[C@]13CCN(CC1)C(=O)Nc1cccc(c1)F", "cytotoxicity call": "inactive"},
      {"smiles": "CC(C)NC(=O)N(C)C[C@H]1Oc2ccc(NC(=O)CCCN(C)C)cc2C(=O)N([C@H](C)CO)C[C@@H]1C", "cytotoxicity call": "inactive"},
      {"smiles": "Nc1nc(=O)n([C@@H]2CS[C@H](CO)O2)cc1F", "cytotoxicity call": "inactive"},
      {"smiles": "C[C@@H]1CN([C@H](C)CO)C(=O)CCCn2nncc2CO[C@@H]1CN(C)Cc1ccc(C(=O)Nc2ccccc2N)cc1", "cytotoxicity call": "inactive"},
      {"smiles": "COc1ccc(CN(C)C[C@H]2OCCCC[C@H](C)Oc3ccc(NC(=O)Nc4cccc5ccccc45)cc3C(=O)N([C@H](C)CO)C[C@H]2C)cc1", "cytotoxicity call": "active"},
      {"smiles": "C[C@H]1CN([C@@H](C)CO)C(=O)Cc2cc(NS(=O)(=O)c3cccs3)ccc2O[C@H]1CN(C)Cc1ccc(Oc2ccccc2)cc1", "cytotoxicity call": "inactive"},
      {"smiles": "COc1cc2c(NC3CCN(C)CC3)nc(N3CCCN(C)CC3)nc2cc1OCCOCCN(C)C", "cytotoxicity call": "inactive"},
      {"smiles": "C[C@H](CO)N1C[C@H](C)[C@H](CN(C)S(=O)(=O)c2cccs2)Oc2c(NC(=O)Nc3cccc4ccccc34)cccc2C1=O", "cytotoxicity call": "inactive"},
      {"smiles": "O=C(O[C@@H]1O[C@@H]2COC(=O)c3cc(Oc4c(C(=O)O)cc(O)c(O)c4O)c(O)c(O)c3-c3c(cc(O)c(O)c3O)C(=O)O[C@H]2[C@H](OC(=O)c2cc(O)c(O)c(O)c2)[C@H]1OC(=O)c1cc(O)c(O)c(O)c1)c1cc(O)c(O)c(O)c1", "cytotoxicity call": "inactive"},
      {"smiles": "C[C@@H]1CN([C@H](C)CO)C(=O)Cc2cc(NC(=O)Cc3cn(C)c4ccccc34)ccc2O[C@H]1CN(C)C(=O)Nc1ccc(C(F)(F)F)cc1", "cytotoxicity call": "inactive"},
      {"smiles": "CCCCOCCOc1ccc(-c2ccc3c(c2)/C=C(/C(=O)Nc2ccc([S@@](=O)Cc4cncn4CCC)cc2)CCCN3CC(C)C)cc1", "cytotoxicity call": "active"},
      {"smiles": "COc1ccc(NC(=O)N(C)C[C@@H]2Oc3ccc(NC(=O)Nc4cccc5ccccc45)cc3CC(=O)N([C@H](C)CO)C[C@@H]2C)cc1", "cytotoxicity call": "inactive"},
      {"smiles": "C[C@@H]1CN([C@@H](C)CO[Si](C)(C)C(C)(C)C)C(=O)c2cc(NC(=O)Nc3ccccc3)ccc2O[C@@H](C)CCCCO[C@H]1CN(C)S(=O)(=O)c1ccc(F)cc1", "cytotoxicity call": "inactive"},
      {"smiles": "N/C(=N/O)c1cnc2n(c1=O)CCS2", "cytotoxicity call": "inactive"},
      {"smiles": "COc1ccc(-c2cnc3c(c2)C(=O)N([C@H](C)CO)C[C@H](C)[C@H](CN(C)S(=O)(=O)c2ccc(F)cc2)O3)cc1", "cytotoxicity call": "inactive"},
      {"smiles": "COc1ccc(CN(C)C[C@H]2OCCCC[C@H](C)Oc3ccc(NC(=O)Nc4ccccc4)cc3C(=O)N([C@@H](C)CO)C[C@@H]2C)cc1", "cytotoxicity call": "inactive"},
      {"smiles": "C[C@H](CO)N1C[C@H](C)[C@@H](CN(C)C(=O)Nc2cccc3ccccc23)Oc2ccc(NC(=O)Nc3cccc4ccccc34)cc2C1=O", "cytotoxicity call": "inactive"},
      {"smiles": "C[C@@H]1CCCCO[C@@H](CN(C)Cc2ccc(C(F)(F)F)cc2)[C@@H](C)CN([C@@H](C)CO)C(=O)c2cc(NC(=O)Nc3ccc4c(c3)OCO4)ccc2O1", "cytotoxicity call": "inactive"},
      {"smiles": "CO[C@H]1O[C@@H](COC(C)=O)[C@@H](OC(C)=O)C(C#N)(C#N)[C@@H]1OC(C)=O", "cytotoxicity call": "inactive"},
      {"smiles": "C[C@@H]1CN([C@@H](C)CO)C(=O)c2cccc(NC(=O)CCCCCC(=O)Nc3ccccc3N)c2O[C@H]1CN(C)Cc1ccc(Cl)c(Cl)c1", "cytotoxicity call": "inactive"},
      {"smiles": "C[C@@H]1CN([C@H](C)CO)C(=O)c2cc(NC(=O)CCN3CCOCC3)ccc2O[C@H]1CN(C)Cc1ccncc1", "cytotoxicity call": "inactive"},
      {"smiles": "O=C1O[C@H](c2ccccc2)[C@H](c2ccccc2)N2[C@H]1[C@@H](C(=O)O)[C@]1(C(=O)Nc3ccc(C#CC4=CCCCC4)cc31)[C@H]2c1ccccc1OCCO", "cytotoxicity call": "inactive"},
      {"smiles": "O=C(C[C@H]1CC[C@@H]2[C@H](COC[C@H](O)CN2S(=O)(=O)c2cccc(F)c2)O1)NCCCN1CCOCC1", "cytotoxicity call": "inactive"},
      {"smiles": "O=C(NOCCO)c1cc(CN2OCCCC2=O)c(F)c(F)c1Nc1ccc(I)cc1F", "cytotoxicity call": "inactive"},
      {"smiles": "C[C@@H]1CN([C@H](C)CO)C(=O)c2cc(NS(=O)(=O)c3ccc(Cl)cc3)ccc2O[C@H]1CN(C)Cc1ccc(Cl)c(Cl)c1", "cytotoxicity call": "inactive"},
      {"smiles": "C[C@@H]1CN([C@H](C)CO)C(=O)c2cc(NC(=O)Cc3cn(C)c4ccccc34)ccc2O[C@H]1CN(C)C(=O)Nc1cccc2ccccc12", "cytotoxicity call": "active"},
      {"smiles": "COCCCN1C(=O)[C@@]2(Cc3ccccc31)c1ccccc1C(=O)N(Cc1ccccc1)[C@H]2c1ccc(CO)cc1", "cytotoxicity call": "inactive"},
      {"smiles": "COc1ccc(NC(=O)Nc2ccc3c(c2)CC(=O)N([C@@H](C)CO)C[C@H](C)[C@@H](CN(C)Cc2ccc(C(F)(F)F)cc2)O3)cc1", "cytotoxicity call": "inactive"},
      {"smiles": "C[C@H](CO)N1C[C@H](C)[C@@H](CN(C)Cc2ccc(-c3ccccc3)cc2)Oc2ccc(NS(=O)(=O)c3ccc(Cl)cc3)cc2C1=O", "cytotoxicity call": "active"},
      {"smiles": "COc1ccc(S(=O)(=O)Nc2ccc3c(c2)CC(=O)N([C@H](C)CO)C[C@H](C)[C@H](CN(C)Cc2ccc(Oc4ccccc4)cc2)O3)cc1", "cytotoxicity call": "inactive"},
      {"smiles": "CCOC(=O)[C@H]1C/C=C/C[C@H](C(=O)OCC)C(=O)O[C@H]2[C@@H](OC)O[C@H](CO)[C@@H](OC(=O)c3c(OC)cccc3OC)[C@@H]2OC1=O", "cytotoxicity call": "inactive"},
      {"smiles": "Cc1ccc(S(=O)(=O)Nc2ccc3c(c2)C(=O)N([C@@H](C)CO)C[C@@H](C)[C@@H](CN(C)S(=O)(=O)c2ccc(C)cc2)OCCCC[C@H](C)O3)cc1", "cytotoxicity call": "inactive"},
      {"smiles": "CN1CCN(C(=O)[C@@H]2[C@@H](CO)[C@@H]3Cn4c(cccc4=O)[C@H]2N3S(=O)(=O)c2ccccc2F)CC1", "cytotoxicity call": "inactive"},
      {"smiles": "C[C@@H]1CN([C@H](C)CO)C(=O)CCCn2cc(nn2)CO[C@@H]1CN(C)S(=O)(=O)c1cccc(C#N)c1", "cytotoxicity call": "inactive"},
      {"smiles": "COc1ccc2c3c(n(c2c1)C)[C@H](CO)N(C[C@]13CN(C1)S(=O)(=O)c1cn(cn1)C)C(=O)Nc1ccc(cc1)F", "cytotoxicity call": "inactive"},
      {"smiles": "CC1(C)C=Cc2c(c3c(c4c(=O)c(-c5ccc(O)c(O)c5)coc24)OC(C)(C)CC3)O1", "cytotoxicity call": "inactive"},
      {"smiles": "Cn1cnc(-c2cc3nccc(Oc4ccc(NC(=S)NC(=O)Cc5ccccc5)cc4F)c3s2)c1", "cytotoxicity call": "inactive"},
      {"smiles": "Cc1cc(=O)oc2cc(O[C@H]3O[C@@H](CO)[C@@H](O)[C@@H](O)[C@@H]3O)ccc12", "cytotoxicity call": "inactive"},
      {"smiles": "Cn1nc(-c2ccccn2)nc2c(=O)n(C)c(=O)nc1-2", "cytotoxicity call": "active"},
      {"smiles": "C[C@@H]1CN([C@H](C)CO)C(=O)CCCn2cc(nn2)CO[C@H]1CN(C)S(=O)(=O)c1cn(C)cn1", "cytotoxicity call": "inactive"},
      {"smiles": "CCOc1cc(C(C)(C)C)ccc1C1=N[C@@](C)(c2ccc(Cl)cc2)[C@@](C)(c2ccc(Cl)cc2)N1C(=O)N1CCN(CCCS(C)(=O)=O)CC1", "cytotoxicity call": "active"},
      {"smiles": "C[C@@H]1CN([C@@H](C)CO)C(=O)c2cc(NC(=O)Nc3ccc(C(F)(F)F)cc3)ccc2O[C@@H]1CN(C)Cc1ccc(C(F)(F)F)cc1", "cytotoxicity call": "active"},
      {"smiles": "C[C@@H]1CN([C@@H](C)CO)S(=O)(=O)c2ccc(Br)cc2O[C@@H]1CN(C)C(=O)c1cnccn1", "cytotoxicity call": "inactive"},
      {"smiles": "O=C(NO)c1cn(-c2ccc(C[C@H]3C(=O)O[C@@H](Cc4ccccc4)[C@H]4[C@@H]5C=CCCC=C5CN43)cc2)nn1", "cytotoxicity call": "inactive"},
      {"smiles": "C/C=C/COc1nc2c(c(=O)n(C)c(=O)n2C)n1C", "cytotoxicity call": "inactive"},
      {"smiles": "C[C@H](CO)N1C[C@H](C)[C@@H](CN(C)Cc2ccc(-c3ccccc3)cc2)Oc2c(NC(=O)c3nc4ccccc4s3)cccc2C1=O", "cytotoxicity call": "inactive"},
      {"smiles": "Cc1ccc(S(=O)(=O)N(C)C[C@H]2Oc3ccc(NC(=O)Nc4ccc(C(F)(F)F)cc4)cc3CC(=O)N([C@H](C)CO)C[C@H]2C)cc1", "cytotoxicity call": "active"},
      {"smiles": "CCC(=O)N[C@@H]1CC[C@H](CC(=O)OC)O[C@@H]1CO", "cytotoxicity call": "inactive"},
      {"smiles": "C[C@@H]1CCCCO[C@@H](CN(C)S(=O)(=O)c2cccs2)[C@@H](C)CN([C@@H](C)CO)C(=O)c2cc(NC(=O)Nc3ccccc3)ccc2O1", "cytotoxicity call": "inactive"}
    ]}
  ]
}
